Experimental data as given in ChEMBL document CHEMBL1157539, “Thousands of chemical starting points for antimalarial lead identification” (Nature, 2010).

Each compound was assayed on Plasmodium falciparum (assay: GSK_TCMDC: Inhibition of Plasmodium falciparum 3D7 in whole red blood cells, using parasite LDH activity as an index of growth. Test compounds present at 2uM).
Type: functional

| Structure (SMILES) | Inhibition [%] |
| --- | --- |
| Cc1cc(C(=O)Nc2nc(-c3ccccn3)nc3ccsc23)no1 | 98 |
| Cc1cc(=NN=CC=Cc2ccccc2)c2ccc(F)cc2[nH]1 | 100 |
| NC(=O)c1cccc(C(=O)Nc2cccc(-c3ccc(-c4nc5ccccc5[nH]4)s3)c2)c1 | 95 |
| Cc1cc2ncn(-c3nccc(NCc4ccc(F)c(C)c4)n3)c2cc1C.O=C(O)C(F)(F)F | 90 |
| CN(C)c1ccc(N2C(N)=NC(N)=NC23CCCC3)cc1.Cl | 97 |
| CCNc1cc(C(=O)N[C@@H](Cc2ccccc2)[C@H](O)CNC(CC)c2cccc(Cl)c2)cc(N2CCCC2=O)c1.Cl (some centres undefined) | 97 |
| CC(C)CCN1CCCN(Cc2cccc(NC(=O)c3cc4ccccc4s3)c2)CC1.O=C(O)C(F)(F)F | 96 |
| N/C(=N\c1cccc(Cc2ccccc2)n1)NCc1ccccc1 | 85 |
| FC(F)(F)c1ccc2c(NN=Cc3cccc(Cl)c3)ccnc2c1 | 93 |
| Cn1nc(-c2ccc(NC(=O)Nc3cc(C(F)(F)F)ccc3F)c(F)c2)c2cnc(NCCCn3ccnc3)nc21.O=C(O)C(F)(F)F | 100 |
| Oc1ccc2[nH]cc(C3CCN(CCCCCCCCCN4CCC(c5c[nH]c6ccc(O)cc56)CC4)CC3)c2c1 | 100 |
| COc1ccc(N2C(=O)C3C(C2=O)C2(C)c4ccccc4C3(C)c3ccccc32)c([N+](=O)[O-])c1 (centres undefined) | 99 |
| COc1ccc(Cl)cc1NC(=O)Nc1cc(C)nc2ccccc12 | 100 |
| CC1(C)CN(CCC2CCC(NC(=O)/C=C/c3ccccc3F)CC2)Cc2ccc(C#N)cc21.Cl (centres undefined) | 89 |
